In the library only some 32% were active in any assay of this set; here they are far more common.
CYP2C9 activ – CYP2C9 (human) activation | 96,000 compounds, 1.4% hits | AID 1024 | P11712 | recombinant CYP2C9, luciferin-H conversion, luminescence; hits give high values; factor 1 = untreated enzyme, 0 = blocked | activation factor at 5 µM;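 active means activation factor of 2 or more for CYP2C9 at a 5 µM dose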;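 further: 0 = sulfaphenazole-blocked wells and 1 = vehicle-only wells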
CYP2C19 inh – blocks human cytochrome P450 2C19. P33261. CYP2C19 Supersomes, luciferin-H EGE luminescence, 30 min. inhibition, % at 5 µM. 96,000 compounds, 21% hits;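 active means CYP2C19 inhibition above a set limit at 5 µM in the primary screen, cut at about 50% in these data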;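 further: plate controls were negative control wells for no effect and 2.5 mM tranylcypromine positive control for full effect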
Target sequence (P33261 whole entry, looked up): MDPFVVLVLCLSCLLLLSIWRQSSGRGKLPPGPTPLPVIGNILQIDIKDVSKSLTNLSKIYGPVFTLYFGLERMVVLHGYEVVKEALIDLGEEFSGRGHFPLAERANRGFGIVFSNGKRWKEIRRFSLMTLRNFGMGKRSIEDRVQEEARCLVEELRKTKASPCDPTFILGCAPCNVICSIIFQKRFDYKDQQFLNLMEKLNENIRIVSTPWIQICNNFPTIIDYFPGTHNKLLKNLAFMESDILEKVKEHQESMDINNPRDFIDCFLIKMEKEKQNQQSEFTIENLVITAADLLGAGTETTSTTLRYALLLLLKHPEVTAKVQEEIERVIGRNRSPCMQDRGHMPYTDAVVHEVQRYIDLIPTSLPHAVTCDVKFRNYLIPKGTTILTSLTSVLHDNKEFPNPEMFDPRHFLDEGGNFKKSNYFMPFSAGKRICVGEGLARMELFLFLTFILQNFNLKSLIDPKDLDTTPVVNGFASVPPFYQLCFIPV
PostGolgi yeast – growth inhibition of a yeast mutant, post-Golgi transport screen | post-Golgi transport phenotypic cell assay | inhibition, % at 10 µM | 98,000 compounds, 0.9% hits | AID 739;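 further: yeast cells grown in 1536-well plates; yeast grown about 18 h at 30C before absorbance read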
CYP2C19 act – activators of human cytochrome P450 2C19; 96,000 tested, under 10 active; AID 1025; P33261; activation factor at 5 µM; recombinant CYP2C19, luciferin-H EGE luminescence; hits give high values; 0 = fully inhibited enzyme, 1 = untreated enzyme;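 active means activation factor of at least 2 at 5 µM in the primary screen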;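 further: 0 = wells with 2.5 mM tranylcypromine and 1 = vehicle-only wells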
PostGolgi ctrl – inhibits growth of the yeast control strain; efflux-deficient yeast background strain, growth absorbance A615, 16 h; inhibition, % at 10 µM; 98,000 compounds, 5% hits; AID 738
CYP2C9 inh – blocks human cytochrome P450 2C9 | CYP2C9 Supersomes, luciferin-H conversion, luminescence | inhibition, % at 5 µM | P11712 | 96,000 compounds, 20% hits;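 active means blocking of liver enzyme CYP2C9 beyond about 50% at 5 µM, limit read from the data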
Active calls of the source: *; nt = no result given. Unless noted, no stated cut-off is given here; in the data, active means inhibition above about 30%; inactive means the rest.

SMILES	CYP2C9 activ	CYP2C19 inh	PostGolgi yeast	CYP2C19 act	PostGolgi ctrl	CYP2C9 inh
CCOC(=O)c1c(C)n(CCN2CCN(C)CC2)c2ccc(OC)cc12	0.9	6.9	0.5	0.9	-4.7	13.3
Cc1nc2cc(C(F)(F)F)ccc2n1C1CCN(Cc2nnnn2Cc2ccc3c(c2)OCO3)CC1	0.1	57.2*	14.6	0.4	16.0	92.3*
CCCCn1c(O)c(C(C)=NCCN2CCCCC2)c(=O)[nH]c1=O	1	2.6	-7.3	1	5.5	3.8
O=C(Cc1ccccc1)OCCN1CCCCC1	1	14.2	8.0	0.9	6.4	1.6
CCC(=Nc1ccc(OC)cc1OC)c1c(O)n(C2CCCCC2)c(=O)[nH]c1=O	0.9	-9.7	71.4*	1.1	48.3*	10.6
CCCCCCn1c(O)c(C=NC2CCCCC2N)c(=O)[nH]c1=O (stereo not drawn)	0.5	6.7	4.0	0.9	2.7	52.0*
Cc1nc2ccccc2n1C1CCN(Cc2nnnn2CCc2ccccc2)CC1	0.6	30.8	0.7	0.7	39.5*	43.9
CCOC(=O)c1c(-c2ccc(OC)cc2)oc2ccc(OC(=O)N(C)C)cc12	0.8	13.2	-3.9	0.9	20.4	19.8
CCC(=NCCO)c1c(O)n(-c2ccc(Cl)cc2)c(=O)[nH]c1=O	1.1	3.5	-4.2	1	6.9	-12.1
CC(=NCCCN1CCCCC1)c1c(O)n(Cc2ccccc2)c(=O)[nH]c1=O	0.4	41.3	-3.9	0.6	0.0	58.9*
CC(=O)C1(c2ccccc2)CCNCC1	0.9	1.1	10.6	1	2.0	5.3
CC(=O)c1ccc2c(c1)C1C(Cl)C(Sc3ccccc3[N+](=O)[O-])CC1C(c1ccccc1)N2 (stereo not drawn)	0.3	43.9	-5.5	0.6	20.4	73.5*
CCCCCCn1c(O)c(C(C)=NC)c(=O)[nH]c1=O	0.4	82.6*	-4.2	0.2	-0.9	61.1*
Cc1oc2ccc(OC(=O)N(C)C)cc2c1C(=O)OC(C)C	0.4	77.6*	4.0	0.2	27.5	64.7*
Cc1ccc(Cc2c(C)nc3nc(SCC(=O)N4CCC5(CC4)OCCO5)nn3c2C)cc1	0.4	51.9*	2.5	0.5	5.2	64.8*
CCCNC(=O)c1c(N)n(Cc2ccc3c(c2)OCO3)c2nc3ccccc3nc12	0.8	4.7	0.3	1	3.4	17.1
Cc1cc(C)nc(-n2c(C)nc3cc(Cl)ccc3c2=O)c1	0.1	40.9	0.8	0.6	-3.8	89.8*
c1ccc(CCn2nnnc2CN2CCC(n3nnc4ccccc43)CC2)cc1	0.3	68.8*	-6.2	0.3	0.6	68.5*
O=C(c1sc2ccccc2c1Cl)N1CCC2(CC1)OCCO2	1.8	81.5*	3.7	0.2	46.3*	-78.6
O[C@H]1C2CCC1C(N1CCCCC1)CC2 (stereo partly drawn)	1.1	-10.6	7.1	1.1	-3.9	-6.3
Cc1nc2ncnn2c(C)c1CCC(=O)N1CCC2(CC1)OCCO2	0.9	3.4	18.7	1	1.1	8.0
Cc1cccc(NC(=O)CSc2nnc([C@@H](N)Cc3c[nH]c4ccccc34)o2)c1C	0.6	18.5	2.3	0.8	18.8	44.0
CCOc1ccc(-n2c(CC)nc3ccccc3c2=O)cc1	0.9	6.9	6.8	0.9	30.6*	10.2
CCCCOc1ccc(CN2CCN(CCO)CC2)cc1	1.1	-11.3	5.3	1.1	8.4	-8.0
CCN(CC)CCCN=C(C)c1c(O)n(C2CCCCC2)c(=O)[nH]c1=O	0.9	49.5	-1.4	0.5	5.7	14.6
SMILES	CYP2C9 activ	CYP2C19 inh	PostGolgi yeast	CYP2C19 act	PostGolgi ctrl	CYP2C9 inh
O=C1C2(c3ccccc3)CN3CN(C2)CC1(c1ccccc1)C3	1.2	54.9*	-4.2	0.5	-4.6	-21.3
CC(O)(CS(=O)(=O)c1ccccc1)C(=O)Nc1cccc(C(F)(F)F)c1 (stereo not drawn)	1	69.1*	-8.1	0.3	0.8	4.8
COc1ccc(CCNC(C)CCc2ccc(OC)cc2)cc1 (stereo not drawn)	1	55.1*	-3.1	0.4	23.0	-1.6
CCCCCCN=C(C)c1c(O)n(Cc2ccccc2)c(=O)[nH]c1=O	0.8	-11.4	0.2	1.1	34.7*	20.3
CN(C)C(=O)Oc1ccc2ccccc2c1Cl	0.9	43.9	4.2	0.6	5.6	8.8
CN1CSC(=S)N(C)C1	0.9	-12.3	21.1	1.1	-0.3	9.4
CC(C)c1cccc(C(C)C)c1OCCn1ccnc1	0.2	99.2*	26.4	0	15.9	78.0*
Cc1nc2cc(C(F)(F)F)ccc2n1C1CCN(Cc2nnnn2Cc2cccs2)CC1	0.2	24.2	-5.9	0.8	-1.1	78.9*
CC(=NCc1cccnc1)c1c(O)n(C2CCCCC2)c(=O)[nH]c1=O	0.5	98.9*	23.5	0	0.0	51.1*
CN(C=O)CP(=O)(O)CN(C)C=O	1	31.0	-10.1	0.7	18.7	1.4
CCOP(=O)(C#CC(C)(C)C)C1(O)CCCCC1 (stereo not drawn)	1.1	-14.2	-5.4	1.1	3.3	-10.1
CCC(=NCc1ccco1)c1c(O)n(C2CCCCC2)c(=O)[nH]c1=O	0.5	96.0*	15.1	0	45.4*	51.1*
CCC(C)(C)n1nnnc1C(c1cccs1)N1CC=C(c2ccc(F)cc2)CC1 (stereo not drawn)	0.2	56.3*	4.2	0.4	40.9*	79.3*
NC(=O)CN1CC(c2ccccc2)CC1=O (stereo not drawn)	1.2	-2.8	-0.2	1	-2.1	-16.7
O=C1NC(=O)C(CCc2ccccn2)(Cc2ccc3c(c2)OCO3)C(=O)N1CCc1ccccc1 (stereo not drawn)	0.7	55.1*	3.2	0.4	13.9	31.1
O=C(C1CCC(=O)N1Cc1ccc(F)cc1)N1CCC2(CC1)OCCO2 (stereo not drawn)	0.8	27.1	5.0	0.7	11.3	19.3
O=c1c2ccccc2nc(-c2ccccc2)n1-c1ccncc1	0.9	20.7	-2.6	0.8	12.1	7.5
OCC12CO[C@@H]3c4ccccc4[C@H](OC1)N32 (stereo partly drawn)	1	1.5	-0.2	1	-2.1	0.6
CC(=NCc1cccnc1)c1c(O)n(-c2ccc(C)cc2)c(=O)[nH]c1=O	0.9	22.1	11.3	0.8	4.3	12.7
CCOC(=O)c1c(/N=C/c2c(O)n(-c3ccc(F)cc3)c(=S)[nH]c2=O)sc2c1CCCC2	0.6	-9.8	-2.4	1.1	9.6	36.7
CC(O)(CS(=O)(=O)c1cccc(C(F)(F)F)c1)C(=O)Nc1ccc(C(F)(F)F)cc1 (stereo not drawn)	0.5	83.0*	-3.5	0.2	-1.1	46.9
CCc1ccc(N2C(=O)NC(=O)C(Cc3ccc(OC)cc3OC)C2=O)cc1 (stereo not drawn)	0.9	9.7	-3.4	0.9	22.8	12.6
CCOC(=O)c1c(C)n(CCOC)c2ccc(O)cc12	0.6	69.2*	-6.4	0.3	-0.9	35.1
OCCOCC#CCN1CCOCC1	0.9	-6.6	21.5	1.1	11.2	5.6
CCOc1cc(C=C2C(=O)NC(=O)NC2=O)ccc1OS(=O)(=O)c1ccccc1	1	54.2*	-5.8	0.5	7.7	4.7
